Measurements reported in ChEMBL document CHEMBL1201862, “PubChem BioAssay data set” (2004).
Where “and” joins values, the source holds several entries; their conditions need not be identical. Equal values may be shown once.

experiment: A High Throughput Confirmatory Assay used to Identify Novel Compounds that Inhibit Mycobacterium Tuberculosis in the absence of Glycerol using Purified and Synthesized Compounds (8).; type: functional; call rule not given here

Compound	IC90
COc1ccc(N2CCN(C(=O)c3ccc(CNc4c(N5CCOCC5)c(=O)c4=O)cc3)CC2)cc1	> 100 µM (active)
O=C(NCCc1ccc(Cl)cc1)c1ccc(CNc2c(N3CCOCC3)c(=O)c2=O)cc1	> 100 µM (active)
O=C(NCCc1ccc(Cl)cc1)C1CCC(CNc2c(N3CCCCC3)c(=O)c2=O)CC1 (centres undefined)	> 83.3 µM (active)
CC1CC(C)CN(C(=O)c2ccc(CNc3c(N4CCCC4)c(=O)c3=O)cc2)C1 (centres undefined)	> 100 µM (active)
O=C(c1ccc(CNc2c(N3CCCC3)c(=O)c2=O)cc1)N1CCN(c2ccccc2)CC1	> 100 µM (active)
O=C(C1CCC(CNc2c(N3CCCCC3)c(=O)c2=O)CC1)N1CCCCC1 (centres undefined)	> 83.3 µM (active)
O=C(c1ccc(CNc2c(N3CCCC3)c(=O)c2=O)cc1)N1CCc2ccccc2C1	> 100 µM (active)
O=C(c1ccc(CNc2c(N3CCOCC3)c(=O)c2=O)cc1)N1CCN(c2ccccc2)CC1	> 53.1 µM (active)
O=C(c1ccc(CNc2c(N3CCCC3)c(=O)c2=O)cc1)N1CCC(c2ccccc2)CC1	> 100 µM (active)
CC1CC(C)CN(C(=O)C2CCC(CNc3c(N4CCCCC4)c(=O)c3=O)CC2)C1 (centres undefined)	> 75 µM (active) and > 100 µM (active)
CCOC(=O)N1CCC(/N=c2\c(O)c(O)\c2=N/c2cccc(CC)c2)CC1	> 59.3 µM (active)
O=C(c1ccc(CNc2c(N3CCCC3)c(=O)c2=O)cc1)N1CC=C(c2ccccc2)CC1	> 100 µM (active) and > 47.2 µM (active)
CC1CCN(C(=O)c2ccc(CNc3c(N4CCCC4)c(=O)c3=O)cc2)CC1	> 100 µM (active)
CC1CCCN(C(=O)c2ccc(CNc3c(N4CCCCC4)c(=O)c3=O)cc2)C1 (centres undefined)	> 100 µM (active)
CC(C)CCNC(=O)CSc1nc2c(c(=O)[nH]1)CCCCC2	> 100 µM (active)
CC(=O)c1ccc(NC(=O)c2ccc(CNc3c(N4CCOCC4)c(=O)c3=O)cc2)cc1	> 100 µM (active)
O=C(c1ccc(CNc2c(N3CCOCC3)c(=O)c2=O)cc1)N1CCC(c2ccccc2)CC1	> 68.9 µM (active)
CC1CCCN(C(=O)C2CCC(CNc3c(N4CCCCC4)c(=O)c3=O)CC2)C1 (centres undefined)	> 100 µM (active)
CC(C)OC(=O)CSc1ncnc2c1cnn2-c1ccccc1	> 100 µM (active)
